Screening data as filed in PubChem.
TPT1 inh: inhibitors of Candida albicans tRNA 2'-phosphotransferase TPT1 | recombinant caTPT1, FP RNA substrate dephosphorylation | inhibition, % at 5 µM | 300,000 compounds, 0.81% hits;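 active means inhibition above the mean of all tested compounds plus 3 SD, set per screening campaign, cut at about 24% in these data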;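 further: plate controls were DMSO alone for no effect and ferristatin control at 100 nM for full effect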
IDE cell inh: inhibits human insulin-degrading enzyme in HEK cells; 320,000 compounds, 0.41% hits; FAbetaB cleavage, fluorescence polarization; inhibition, % at 5.59 µM;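 active means percent inhibition above the average of all tested compounds plus 3 SD, set per screening campaign, cut at about 16% in these data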;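 further: IDE supplied by intact live HEK cells; FP after avidin binding of uncleaved biotin substrate so inhibition keeps polarization high; 0% = DMSO wells and 100% = 60 µM reference IDE inhibitor Ii1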
Rpn11 block: Rpn11 (human) deubiquitinase inhibition. O00487. human 26S proteasome, Ub4-pepOG fluorescence polarization; 20S core pre-blocked with epoxomicin. inhibition, % at 20 µM. 360,000 compounds, 0.59% hits. AID 588493;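 active means inhibition at 20 µM, scaled to each plate's controls, above about 33%, limit read from the data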
Target sequence (O00487 whole entry, looked up): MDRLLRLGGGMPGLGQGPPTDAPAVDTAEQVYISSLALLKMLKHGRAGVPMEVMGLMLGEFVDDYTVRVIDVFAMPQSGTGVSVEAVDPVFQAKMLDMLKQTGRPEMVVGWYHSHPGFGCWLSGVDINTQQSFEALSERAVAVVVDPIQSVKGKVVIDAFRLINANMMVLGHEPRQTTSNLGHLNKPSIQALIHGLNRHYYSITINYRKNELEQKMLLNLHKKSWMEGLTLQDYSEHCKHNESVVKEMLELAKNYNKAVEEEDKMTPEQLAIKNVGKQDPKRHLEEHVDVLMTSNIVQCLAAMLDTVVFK
Calb FLC: C. albicans growth modulation with fluconazole | C. albicans CaCi-2 (fluconazole-resistant clinical isolate) + fluconazole, Alamar Blue growth, 48 h | growth inhibition, % (concentration not given with the values) | 300,000 compounds, 0.57% hits | AID 1979;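 active means growth inhibition above about 58% in most replicates, limit read from the data, passing the limit was not always enough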;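 further: all wells also contain fluconazole at 8 µg/ml as a sub-toxic cotreatment; 0% = median of DMSO wells and 100% = median of geldanamycin control wells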
Rin1-Abl PPI inh: human Rin1-Abl interaction inhibition | TR-FRET Rin1/Abl binding, biochemical | inhibition, % at 7.35 µM | 360,000 compounds, 0.4% hits; in the data active means inhibition above about 5%, passing the limit was not always enough
IDE act: activators of human insulin-degrading enzyme in cells | P14735 | HEK cells, FAbeta-B cleavage, fluorescence polarization; 0% vehicle, 100% cell-free pure enzyme wells | activation, % at 5.96 µM | 340,000 compounds, 0.073% hits | AID 493087;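 active means activation above the mean of all tested compounds plus 3 SD, set per screening campaign, cut at about 17% in these data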
TPT1 inh confirm: confirmation of Candida albicans TPT1 inhibitors | shares compounds with TPT1 inh | inhibition, % at 5 µM | recombinant caTPT1, fluorescence polarization, RNase T1 coupled | 2,400 compounds, 74% hits;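 active means inhibition above the primary screen limit, the mean inhibition of all tested compounds plus 3 SD, cut at about 25% in these data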
RNase T1 inh: RNase T1 inhibition in TPT1 counter-screen | shares compounds with TPT1 inh | RNase T1 cleavage, fluorescence polarization, 1536-well | inhibition, % at 5 µM | 2,400 compounds, 83% hits | AID 2153;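 active means inhibition above the solvent-only control well mean plus 3 SD, limit set per screening run, cut at about 23% in these data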;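 further: plate controls were DMSO wells with enzyme for no effect and wells without RNase T1 for full effect; inhibitors block cleavage so intact labeled substrate keeps polarization high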
Target sequence (P00651 whole entry, looked up): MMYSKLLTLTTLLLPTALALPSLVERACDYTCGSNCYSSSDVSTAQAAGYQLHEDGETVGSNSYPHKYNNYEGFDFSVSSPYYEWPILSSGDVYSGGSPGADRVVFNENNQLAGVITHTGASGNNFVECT
IDE inh confirm: confirmation of human insulin-degrading enzyme inhibitors in cells | HEK cells, FAbetaB cleavage, fluorescence polarization | 1,200 compounds, 51% hits | shares compounds with IDE cell inh | inhibition, % at 5.59 µM;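 active means mean inhibition across triplicate wells above the cutoff set by the earlier primary insulin-degrading enzyme screen, cut at about 16% in these data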;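 further: 0% = DMSO wells and 100% = 60 µM reference IDE inhibitor Ii1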
HEK293 tox: kills HEK cells in IDE inhibitor counter-screen | shares compounds with IDE cell inh | inhibition, % at 5.59 µM | AID 449730 | HEK293 cytotoxicity, ATP luminescence | 1,200 compounds, 28% hits; in the data active means inhibition above about 22%;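 further: 0% = vehicle wells and 100% = reference cytotoxic drug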
Rpn11 inh conf: Rpn11 inhibition confirmation, single concentration; 1,900 compounds, 29% hits; purified human 26S proteasome, Ub4-pepOG fluorescence polarization; proteasome pretreated with epoxomicin; inhibition, % at 20 µM; AID 602318; shares compounds with Rpn11 block
MMP-2 counter: blocks human MMP-2, flagging nonselective RPN11 hits | shares compounds with Rpn11 block | recombinant MMP-2, FRET peptide cleavage fluorescence | inhibition, % at 20 µM | 1,900 compounds, 4% hits | AID 602330;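 further: human MMP-2 activated beforehand with APMA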
Thrombin inh: counter-screen for RPN11 inhibitors: inhibition of bovine thrombin. bovine thrombin cleavage of Ub4-pepOG, fluorescence polarization. AID 602333. shares compounds with Rpn11 block. inhibition, % at 20 µM. 1,900 compounds, 13% hits;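 active means mean inhibition at least 40% at 20 µM, or signal 3 deviations below plate average, so some actives read negative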;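 further: plate controls were thrombin with DMSO for no effect and buffer wells lacking thrombin for full effect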
* = called active by the depositor; . = not tested or not shown; + = active, no number. An excerpt weighted towards active compounds, which were near 2.3% of everything screened. Unless noted, no stated cut-off is given here; in the data, active means inhibition above about 40%; inactive means the rest.

SMILES	TPT1 inh	IDE cell inh	Rpn11 block	Calb FLC	Rin1-Abl PPI inh	IDE act	TPT1 inh confirm	RNase T1 inh	Rpn11 inh conf	MMP-2 counter	Thrombin inh	others
Nc1c(C(=O)O)sc2nc(-c3ccc(F)cc3)cc(-c3ccccc3)c12	29*	-2	53*	-12	-5	-7	13	22*	6	5	-3
CC(CC(=O)O)CC(=O)Nc1cc(C(F)(F)F)cc(C(F)(F)F)c1 (stereo not drawn)	-6	-2	-4	-1	-3	-2	.	.	.	.	.
CCOC1=C/C(=C/c2c(N)n3nc(-c4ccccc4)sc3nc2=O)C=CC1=O	.	.	.	37	4	.	.	.	.	.	.
OC[C@@H]1CN(Cc2ccc(-c3ccccc3)cc2)C[C@H](n2cnc3c(Nc4ccccc4)ncnc32)O1	.	.	8	.	2	.	.	.	.	.	.
O=C(CCCN1C(=O)/C(=C\c2ccco2)SC1=S)Nc1ccc(O)cc1C(=O)O	27*	9	40*	-6	0	3	10	18	8	27	-3
CN1C(=O)/C(=C/C=C2/CCCN2C)N(C)C1=S	41*	3	47*	-15	-4	-4	90*	102*	56*	-34	37
C#CCOCCOCCOCCNc1nc(N2CCN(C(=O)CCCCCCCCCCNC(=O)[C@H](CCCCN)n3cc(CCO)nn3)CC2)nc(N2CCN(C(=O)CCCCCCCCCCNC(=O)[C@H](CCCCN)n3cc(C[C@@H](C)CC)nn3)CC2)n1	2	-4	.	.	.	.	.	.	.	.	.
Cc1ccc(NC(=O)C(C)SCc2nc3sc4c(c3c(=O)[nH]2)CCCC4)nc1 (stereo not drawn)	26*	0	55*	22	4	-1	37*	45*	49*	-18	25
Cc1nn2cc(-c3ccc(-c4ccccc4)cc3)nc2s1	4	1	0	-3	2	-2	.	.	.	.	.
CCN(CC)c1ccc2cc(C(N)=O)c(=O)oc2c1	40*	-1	40*	2	-7	-2	36*	45*	11	-43	5
COc1ccc(CCNC(=O)CCNC(=O)N2CC(=O)Nc3ccccc32)cc1OC	-3	6	-4	1	-1	4	.	.	.	.	.
CC1(Cc2cccc(F)c2)C(=O)Nc2ccc(OC(F)(F)F)cc21 (stereo not drawn)	.	.	0	.	-1	.	.	.	.	.	.
FC(F)(F)c1ccccc1NC(=S)N1CCCC1	1	0	0	-16	-4	2	.	.	.	.	.
COc1cc([N+](=O)[O-])cc(/C=N/NC(=O)c2cc(-c3ccccc3)nc3ccccc23)c1O	41*	1	89*	89*	-3	13	29*	45*	68*	31	11
CCOC(=O)N1CCN(C(=O)c2cc(S(=O)(=O)N3CCc4ccccc43)ccc2OC)CC1	2	6	-4	2	4	1	.	.	.	.	.
Cn1cnnc1SC/C(O)=C(\C#N)c1nc2ccccc2[nH]1	-2	7	6	35	3	3	.	.	.	.	.
O=C(CN1C(=O)/C(=C/c2ccco2)SC1=S)Nc1ccc(C(=O)O)c(O)c1	28*	3	91*	4	5	-5	9	18	43*	35	2
CCCCn1c(/C=C/c2ccco2)nc2ccccc21	23	7	18	-16	1	0	.	.	.	.	.
Cc1ccc(NS(=O)(=O)c2cc([N+](=O)[O-])ccc2N/N=C/c2sc(N3CCOCC3)nc2-c2ccccc2)c(C)c1	56*	1	44*	5	-2	0	55*	73*	39	-5	9
COc1cc(/C=C(/C#N)c2nc3ccccc3c(=O)[nH]2)ccc1O	102*	12	140*	-7	-4	-56	126*	124*	40	12	5
Cc1c(C(=O)N/N=C/c2ccc(O)c(Br)c2)sc(N)c1C#N	27*	10	58*	.	-6	-1	17	24*	54*	20	41*
Cc1sc2c3ccsc3ccc2[n+]1C	0	9	0	2	2	-16	.	.	.	.	.
Cc1cccc(/C=N/c2sc3c(c2C#N)CCN(Cc2ccccc2)C3)c1O	58*	5	50*	-3	0	1	56*	69*	18	-11	-7
C/C(=N\NC(=O)CCC(=O)Nc1ccc(C)c(C)c1)c1cccs1	1	0	5	-1	1	0	.	.	.	.	.
Cc1ccc(C(=O)CSc2cc(C)[nH]c(=O)n2)cc1	28*	3	60*	-21	0	0	39*	47*	49*	16	24
SMILES	TPT1 inh	IDE cell inh	Rpn11 block	Calb FLC	Rin1-Abl PPI inh	IDE act	TPT1 inh confirm	RNase T1 inh	Rpn11 inh conf	MMP-2 counter	Thrombin inh	others
COc1ccc(NC(=S)NNc2ccc(C(=O)O)cc2)cc1	2	5	6	-5	3	3	.	.	.	.	.
O=C(N/N=C/C=C/c1ccc([N+](=O)[O-])cc1)c1cccs1	44*	-8	+	2	-3	-1	30*	46*	113*	45*	41*
CCn1c(C)cc(/C=C2/SC(=S)N(CC(=O)O)C2=O)c1C	83*	40*	52*	1	-2	-34	94*	102*	97*	-17	63*	IDE inh confirm=36*;HEK293 tox=5
O=C(Cc1ccccc1[N+](=O)[O-])NCc1ccc(Cl)cc1	1	4	1	2	-4	0	.	.	.	.	.
Cc1ccc(NC(=O)CO/N=C/c2ccc(N(C)C)cc2)cc1	93*	10	77*	11	0	-11	106*	113*	108*	-44	96*
O=C(OCc1c(F)cccc1Cl)c1cnc2ccccc2n1	3	4	-9	-9	-2	1	.	.	.	.	.
Cc1ccc(CO/N=C\Cc2snc(Sc3ncc(C(F)(F)F)cc3Cl)c2C#N)cc1	35*	4	45*	12	-2	2	27*	34*	60*	10	49*
